# In PubChem BioAssay AID651598 (Sanford-Burnham Center for Chemical Genomics, 2012):
# Values joined by “and” are separate entries in the source; they are usually repeats but may differ in a detail not shown here. Equal entries are not always repeated.
# Biological target: C-X-C chemokine receptor type 6 (Homo sapiens) (UniProt O00574)
# Assay: APJ beta-arrestin recruitment blockade alongside CXCR6 – cell-based, DiscoveRx, panel, CHO-K1, counter-screen for CXCR6 antagonist project, SAR follow-up (AID 651598)
# Conditions: CHO-K1 PathHunter beta-arrestin luminescence, antagonist mode; run 4, at 80 µM (top of the series)
# C-X-C chemokine receptor type 6 (Homo sapiens), sequence (O00574 whole entry, looked up): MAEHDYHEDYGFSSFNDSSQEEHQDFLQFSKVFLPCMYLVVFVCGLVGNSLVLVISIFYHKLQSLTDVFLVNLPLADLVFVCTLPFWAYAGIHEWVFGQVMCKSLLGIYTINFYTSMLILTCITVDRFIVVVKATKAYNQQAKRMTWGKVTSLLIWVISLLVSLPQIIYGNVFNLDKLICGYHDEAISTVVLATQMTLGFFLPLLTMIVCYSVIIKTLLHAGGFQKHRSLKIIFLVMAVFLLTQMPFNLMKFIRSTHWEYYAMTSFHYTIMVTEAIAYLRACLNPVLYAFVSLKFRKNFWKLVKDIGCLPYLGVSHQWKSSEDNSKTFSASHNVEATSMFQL
row,Structure (SMILES),inhibition
1,COc1cc(C(=O)NC2CC3CCC(C2)N3CC(=O)Nc2ccccc2)cc(OC)c1OC (stereo not drawn),45.8% and 2.45%
2,COc1cc(C(=O)NC2CC3CCCC(C2)N3CC(=O)Nc2ccccc2)cc(OC)c1OC (stereo not drawn),88.8% and 51.2% and 29%
3,COc1cc(C(=O)NC2CCN(CC(=O)Nc3ccccc3)CC2)cc(OC)c1OC,29.6%
